Experimental data reported in PubChem BioAssay (NCATS).
Records with an inconclusive call do not appear. The call rests on the fitted dose curve; in most records, active means well fitted curve in either direction with a large enough effect (not every such curve was filed as active); inconclusive means small, poorly fitted or top-dose-only effect, or another doubt; inactive means flat fitted curve, though single readings scatter.

assay: Stat Signaling Pathway (AID 446); conditions: ME-180 (cervical carcinoma) SIE beta-lactamase reporter, IL-6 stimulated, 5 h; at 7.69 µM (top of the series) unless noted
Protocol: NCGC Assay Overview: The IL-6/STAT signaling pathway was assayed in ME-180 cervical carcinoma cells by a beta-lactamase reporter gene controlled by a STAT Inducible Element (SIE). This reporter is induced by IL-6 at 40 pM AC50 and inhibited by the pan JAK inhibitor, 2-(1,1-Dimethylethyl)-9-fluoro-3,6-dihydro-7H-benz[h]-imidaz[4,5-f]isoquinolin-7-one, at approximately 10 nM AC50. Plated cells were incubated overnight and on the following day, stimulated with 40 pM IL-6 for 5 hrs. The assay was screened at the AC50 of IL-6 activation to identify both inhibitors and activators of IL-6/STAT signaling.
NCGC Assay Protocol Summary: Cells were trypsinized, washed in assay medium (AM, OPTI MEM with 0.5% fetal bovine serum, 0.1 mM nonessential amino acids, 1 mM sodium pyruvate, 10mM HEPES pH 7.3, 100U/ml penicillin, and 100 ug/ml streptomycin) and suspended at 6 x 10e5/ml in AM. Approximately […] cells in 5 uL/well was dispensed into 1536 well plates and the cells were incubated overnight at 37 C. 23 nL of compound were delivered by a pin tool and 1 uL of IL-6 (40 pM final concentration in AM) was added. After centrifugation at 1000 rpm for less than a minute, plates were incubated at 37C for 5 hrs. One uL of detector mix (LiveBLAzerTM, Invitrogen) was added, the plates incubated at room temperature for 2.5 hrs, and fluorescence intensity at 460 and 530 nm emission was measured at 405 nm excitation by an Envision (Perkin Elmer) or Safire II (Tecan). Data were normalized by GeneData to the controls for AC90 stimulation (300 pM IL-6) and to AC90 inhibition (125 nM Jak inhibitor, 40 pM IL-6 in AM).
On the % scale 0 is the no-effect control and ±100 the full control effect.

activity, negative = inhibition, inactive:
CC(C)c1ccc(O)c(O)c(=O)c1 (tested in a mixture with another compound) 4.84%
N#CCCn1c(=O)c(-c2cccc(C#N)c2)nc2cnc(Oc3ccccc3)nc21 -3.8%
CC1(C)N=C(N)N=C(N)N1c1cccc(CSc2ccccc2)c1 2.13%
C=C(Br)CN(C)CC(=C)Br -0.267%
C[N+](C)(C)c1nc(N)nc2c1ncn2[C@H]1O[C@@H](CO)[C@@H](O)[C@H]1O -3.17%
O=C(O)c1ccc2c(c1C(=O)O)C(=O)OC2(c1ccc(O)cc1)c1ccc(O)cc1 1.84%
NC[C@H]1O[C@H](n2cnc3c(N)ncnc32)C[C@@H]1O 9.05%
C=C(C)COc1ccc2c(c1)CCC1C2CC[C@]2(C)C(=O)/C(=N/O)CC12 (stereo not given in full) 9.84%
CSC(N)=NCCC[C@@H](N)C(=O)O 10.5% [at 38 µM]
COc1cc2c3cc1Oc1c(OC)c(OC)cc4c1[C@@H](Cc1ccc(O)c(c1)Oc1ccc(cc1)C[C@@H]3N(C)CC2)CN(C)C4 -1.76%
Clc1ccc(Cl)c(SCCCN2CCNCC2)c1 -0.882%
N#CNC(N)=Nc1ccc(Cl)cc1 -1.86%
FC(F)(F)c1nc(SCc2ccc(Cl)cc2)n[nH]1 -0.49%
O=S(=O)(O)c1ccc(O)c2ncccc12.O=S(=O)(O)c1ccc(O)c2ncccc12.[Zn] 7.8%
CN(N=O)c1ccc(/C=C\c2ccnc3ccccc23)cc1 -0.754%
CCOC(=O)CCCN 8.34%
Oc1c(CN2CCOCC2)ccc(CN2CCOCC2)c1O -3.77%
Nc1[nH]c(=O)nc2c1ncn2[C@H]1O[C@@H](CO)[C@@H](O)[C@@H]1O 17.5%
O=C(O)c1ccc(CNCc2ccccc2)cc1 15.5%
O=C(O)CCCc1ccc2ccc3ccccc3c2c1 -2.84%
C[C@H]1CCCC2(CC[N+](C)(CCC[N+](C)(C)C)CC2)C1 (stereo not given in full) 1.53%
C[C@@]12C[C@H](O)[C@@H]3[C@H](CCC4=CC(=O)CC[C@]43C)[C@H]1CC[C@@H]2c1csc(-c2ccccc2)n1 -6.13%
Cc1cc(=Nc2ccc3c(c2)c(N)cc(C)[n+]3C)nc(N)n1C -8.63%
O=C(O)c1c2c(c(O)c3c1CN(C1CCCCC1)CO3)OCN(C1CCCCC1)C2 0.651%
NC(N)=N/N=C(/c1ccccc1)c1ccc(O)cc1O 6.43%
O=C(O)c1cc(=O)[nH]c(=S)[nH]1 6.7%
CCCCn1cnc2c(c(CC#N)nn2-c2ccccc2)c1=N -0.662%
CC(C)(Oc1ccc(-c2cccc3ccccc23)cc1)C(=O)O 1.48%
O=C(O)[C@@H]1[C@@H](C(=O)Nc2ccccc2)[C@@H]2C=C[C@@H]1O2 -5.22%
C[N+](C)(C)c1cc2c(nn1)Nc1ccccc1S2 19.9%
CN(C)[C@H]1C(=O)C(C(=O)NCN2CCCC2)=C(O)[C@]2(O)C(=O)C3=C(O)c4c(O)cccc4[C@](C)(O)[C@H]3C[C@H]12 -11.7%
Cn1c(=O)c2[nH]c(CCCc3ccc([N+](=O)[O-])cc3)nc2n(C)c1=O 6%
NNC(=O)c1ccc[n+](CCc2ccccc2)c1 -0.167%
COCCNc1nc(-c2ccc(C(=O)N(C)C)cc2)nc2ccccc12 1.02%
CC(C)[C@@H](C)/C=C\[C@@H](C)[C@@H]1CC[C@H]2C3=CC=C4C[C@@H](O)CC[C@]4(C)[C@H]3CC[C@]21C -5.31%
NC([N-]/N=C/c1ccccn1)=[S]=[Fe].O=S(=O)(O)O -13.8%
CC(=O)O[C@H]1CC[C@@]2(C)[C@@H](CC[C@H]3[C@H]2CC(=O)[C@@]2(C)[C@@H]3C[C@H]3CC(C)=CC(=O)[C@H]32)C1 -1.11%
C[N+](C)([O-])Cc1cc(-c2ccccc2)ccc1O -3.36%
CN(C)c1ccc(C(c2ccc(N(C)C)cc2)c2ccc([N+](=O)[O-])cc2)cc1 14.9%
CC1(C)CCC(=O)N[C@H]1CC(=O)C[C@H]1NC(=O)CCC1(C)C 3.06%
